# TDP1 cell noCPT: qHTS for Inhibitors of human tyrosyl-DNA phosphodiesterase 1 (TDP1): qHTS in cells in absence of CPT; DT40 Tdp1-/- hTDP1 cells, no CPT, ATP luminescence, 48 h; Potency, µM (series often up to 46.2 µM), for the others: at the highest dose activity change, negative = growth inhibition, most hits filed as inhibitors; 420,000 compounds, 15% hits; further: potency means the concentration at half of the fitted maximal effect; nearly all actives have a fitted effect of over 55% in size
#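 Cells were dispensed at 400 per well, compounds added by pin tool, plates incubated ≥48 hr at 37 °C, then CellTiter-Glo added for 30 min at room temperature before luminescence reading. Line: DT40 Tdp1-/- complemented with hTDP1; camptothecin omitted.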
# TDP1 cell CPT: DT40-hTDP1 cell growth loss with CPT. chicken DT40 Tdp1-/-;hTDP1 cells + 20 nM CPT, ATP luminescence, 48 h. Potency, µM (highest dose often 46.2 µM), without a hit: at the top dose activity change, negative = growth inhibition, actives largely listed as inhibitors. 420,000 compounds, 12% hits. AID 686979; further: potency means the concentration at half of the fitted maximal effect; nearly all actives have a fitted effect of over 55% in size
#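 Cell growth measured by CellTiter-Glo luminescence after a minimum 48 h, 37 C compound exposure with 20 nM CPT in Tdp1-knockout DT40 cells stably expressing hTDP1, seeded 400/well; qHTS titration format.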
# HT1080 IDH1KD tx: kills HT-1080 cells with IDH1 knockdown. HT-1080 IDH1 knockdown viability, ATP luminescence, 48 h. Potency, µM (doses to about 46.1 µM), inactives show at the top dose activity, negative = toxicity, most hits filed as cytotoxic. 360,000 compounds, 2% hits;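 further: potency means the concentration at half of the fitted maximal effect; 0% = DMSO wells and -100% = cell-free medium wells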
#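 Viability of IDH1-knockdown HT-1080 fibrosarcoma cells was assessed by CellTiter-Glo after 48 h at 37 °C with titrated compound; concentration-effect curves were classified by fit quality and response size.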
# HT1080NT lethal: kills 2HG-producing HT-1080-NT fibrosarcoma cells; AID 686970; HT-1080-NT fibrosarcoma viability, CellTiter-Glo ATP luminescence, 48 h; Potency, µM (highest dose often 46.1 µM), for inactives: at the top dose activity, negative = less viability, hits mostly cytotoxic; 360,000 compounds, 1.6% hits;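 further: NT is the 2HG producing partner of a matched IDH1 knockdown line; potency means the concentration at half of the fitted maximal effect; 0% = DMSO-treated cells and -100% = media-only wells without cells; nearly all actives have a fitted effect of over 55% in size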
#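 Luminescent CellTiter-Glo readout after 48 hours of compound exposure at 37 degrees C defined viability of HT-1080-NT cells. Activity was normalized to DMSO wells and cell-free media wells; concentration-response curves were fitted and assigned curve classes.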
# IL-1B inflam inh: inhibitors of inflammasome signaling (IL-1 beta secretion); THP-1 LPS/ATP IL-1B secretion, AlphaLISA, 16 h; stronger effect = lower value; activity change, % at 57.5 µM; 360,000 compounds, 4.7% hits; AID 743279; in the data active means activity change below about -50%; inconclusive means mostly about -30% to -49%
#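 THP-1 cells pretreated 1 hr with compounds (up to 57.5 uM final), then stimulated with LPS (250 ng/mL final) plus ATP (1.25 mM final); secreted IL-1B measured by AlphaLISA after 16 hr, decreased signal indicating inhibition.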
# * = called active by the depositor; i = inactive; ? = inconclusive; / = no result shown; ! = a repeat was not active. Rows were chosen to be rich in hits. Some 19% of all compounds tested hit in one or more screens of this group. Unless noted, the call rests on the fitted dose curve; in most records, active means well fitted curve in the direction sought with a large enough effect; inconclusive means small, poorly fitted or top-dose-only effect, or another doubt; inactive means no such curve, though single readings can be large; an effect the other way counts as inactive or inconclusive. Unless noted, on the % scale 0 is the no-effect control and ±100 the full control effect.
SMILES,TDP1 cell noCPT,TDP1 cell CPT,HT1080 IDH1KD tx,HT1080NT lethal,IL-1B inflam inh
CCOC(=O)Nc1ccc2c(c1)N(C(=O)CCN(C)C)c1ccccc1CC2,-4.6%,-13.1%,-8.1%,-3.9%,-68.7*
O=[N+]([O-])c1cccc(S(=O)(=O)[N-]c2nc3ccccc3nc2-n2cc[n+](Cc3ccccc3)c2)c1,-6.5%,7.6%,?,?,19.3
Cc1[nH][nH]c(=O)c1N=Nc1ccc(Br)c(Cl)c1,23.1µM*,?,6.5%,10.6%,34.5
COc1ccc(S(=O)(=O)N(C)c2ccc(C(=O)NCC3CCCO3)cc2)cc1OC (stereo not drawn),-4.9%,-4.9%,15.7%,-0.1%,12.9
Cc1cc(C(N)=O)c2ccccc2n1,-0.5%,0.8%,-9.1%,1.1%,15.6
CCOC(=O)c1[nH]c2cc3c(cc2c1NC(=O)CN1CCC(C)CC1)OCO3,11.2µM*,17.8µM*,-7.0%,-6.1%,-22.4
[O-][n+]1c2ccccc2c2n1CCN1CCOC21c1ccc(Cl)cc1 (stereo not drawn),7.31µM*,2.06µM*,-1.3%,-2.7%,21.2
CCOc1ccc(NC(=O)COc2ccc(S(=O)(=O)N3CCOCC3)cc2)cc1,?,3.26µM*,18.0%,11.7%,8.2
NS(=O)(=O)c1ccc(NC(=S)N2CCN(c3cccc(Cl)c3)CC2)cc1,7.31µM*,?,?,?,-3.1
Cc1ccc(S(=O)(=O)N(CC(=O)Nc2cccc(N(C)S(C)(=O)=O)c2)c2ccc(Cl)c(Cl)c2)cc1,23.1µM*,20.6µM*,-23.8%,-12.2%,-25.1
CC(C)Oc1ccc(C(=O)N(Cc2ccc(N(C)C)cc2)Cc2ccco2)cc1,13µM*,?,/,/,/
CCOC(=O)c1ccc(S(=O)(=O)NCC(c2ccc(N(C)C)cc2)c2c[nH]c3ccccc23)cc1 (stereo not drawn),?,?,?,?,3.4
Cc1ccccc1C(=O)Nc1c(-c2cccs2)c(=O)c2ccccc2n1C,?,?,-1.6%,-2.0%,13.8
O=C(NCCNC(=O)c1ccccc1Br)c1cccnc1,7.8%,5.6%,3.9%,-0.6%,i
Cc1ccc(CNC(=O)c2cc3ccccc3oc2=O)cc1,-26.9%,-3.2%,1.7%,5.8%,-2.0
CCn1nnnc1NCc1ccc(N2CCCC2)cc1,?,?,5.2%,11.1%,1.3
O=S(=O)(Nc1cccc(C(F)(F)F)c1)c1ccc(NS(=O)(=O)c2ccc3c(c2)OCCO3)cc1,1.1%,-27.2%,/,/,/
Cc1ccc(S(=O)(=O)N2CCC(=O)N([C@H](COC(=O)Nc3ccccc3)Cc3ccccc3)CC2)cc1,18.4µM*,?,3.4%,-10.6%,-10.0
CCNCCCNCCCCNCCCNCC,5.31µM*,3.76µM*,/,/,/
Cc1cc2oc(=O)cc(CN(C)Cc3cccc(F)c3)c2cc1C,-6.7%,?,8.5%,3.1%,4.6
COc1cc(S(=O)(=O)N2CCOCC2)ccc1NC(=O)COC(=O)CC12CC3CC(CC(C3)C1)C2,18.4µM*,?,-15.9%,-4.3%,0.0
Cc1ccc(-c2cc(C(=O)OCC(=O)c3ccccc3)c3cccc(Cl)c3n2)cc1,6.51µM*,?,/,/,/
COc1ccc(N2C(=O)CC(SCC(=O)O)C2=O)cc1 (stereo not drawn),-21.5%,-27.5%,14.2%,4.2%,-22.5
COc1ccc(S(=O)(=O)Nc2ccc(C)cc2)cc1N(C)S(=O)(=O)c1ccc(Cl)cc1,18.4µM*,23.1µM*,-16.5%,?,-60.4*
Cc1cc(/C=C2\SC(=S)NC2=O)c(C)[nH]1,-1.6%,-3.0%,-19.3%,0.2%,4.9
COc1ccc(CCNC(=O)CCc2c(C)c3cc4c(C)c(C)oc4cc3oc2=O)cc1,20.6µM*,10.3µM*,/,/,/
CCCCCOC(=O)Nc1ccc(S(=O)(=O)Nc2cccc([N+](=O)[O-])c2)cc1,?,-21.3%,?,?,-88.5*

# Screening data from PubChem BioAssay.
